# In PubChem BioAssay (NCATS):
# Records with an inconclusive call do not appear. Values without a mark were called inactive. The source made the active and inactive calls. The call rests on the fitted dose curve; in most records, active means well fitted cell-killing curve with a large enough effect; inconclusive means small, poorly fitted or top-dose-only effect, or effect the other way; inactive means no such curve, though single readings can be large or run the other way.
# Assays:
# [1] = Quantitative High-Throughput drug screen in 47 multiple myeloma cell lines against the NCATS MIPE library collection: OPM1_PLB cell viability assay (AID 1918989); further: nearly all actives have a fitted effect of over 40% in size
# In short: (§1)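 Viability after 48 h drug exposure was measured as ATP-dependent luminescence. Cells, 500 per well, sat at 37 °C under 5% CO2; DMSO wells set 100%, media-only wells 0%.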
# [2] = Quantitative High-Throughput drug screen in 47 multiple myeloma cell lines against the NCATS MIPE library collection: SKMM1_PLB cell viability assay (AID 1919863); conditions: SKMM1 myeloma viability, CellTiter-Glo ATP, 48 h; viability: hits give low values; further: nearly all actives have a fitted effect of over 35% in size
# In short: as §1
# [3] = Quantitative High-Throughput drug screen in 47 multiple myeloma cell lines against the NCATS MIPE library collection: VP6_DJ cell viability assay (AID 1919867); further: nearly all actives have a fitted effect of over 40% in size
# In short: as §1
# [4] = Quantitative High-Throughput drug screen in 47 multiple myeloma cell lines against the NCATS MIPE library collection: PE2_PLB cell viability assay (AID 1919869); further: nearly all actives have a fitted effect of over 35% in size
# In short: as §1
# [5] = Quantitative High-Throughput drug screen in 47 multiple myeloma cell lines against the NCATS MIPE library collection: PCM6_Riken cell viability assay (AID 1919870); further: nearly all actives have a fitted effect of over 30% in size
# In short: as §1
# [6] = Quantitative High-Throughput drug screen in 47 multiple myeloma cell lines against the NCATS MIPE library collection: RPMI8226_ATCC cell viability assay (AID 1919871); further: nearly all actives have a fitted effect of over 30% in size
# In short: as §1
# [7] = Quantitative High-Throughput drug screen in 47 multiple myeloma cell lines against the NCATS MIPE library collection: OPM2_DSMZ cell viability assay (AID 1919872); further: nearly all actives have a fitted effect of over 30% in size
# In short: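 Myeloma cell lines, 500 cells per well, exposed to MIPE 4.0 library compounds for 48 h at 37C, 5% CO2. Viability from ATP by CellTiter-Glo luminescence; normalised to DMSO (100%) and media-only (0%) wells.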
# [8] = Quantitative High-Throughput drug screen in 47 multiple myeloma cell lines against the NCATS MIPE library collection: KMS11_JCRBsus cell viability assay (AID 1919873); further: nearly all actives have a fitted effect of over 50% in size
# In short: as §1
# [9] = Quantitative High-Throughput drug screen in 47 multiple myeloma cell lines against the NCATS MIPE library collection: KMS28BM_JCRB cell viability assay (AID 1919874); further: nearly all actives have a fitted effect of over 35% in size
# In short: as §1
# [10] = Quantitative High-Throughput drug screen in 47 multiple myeloma cell lines against the NCATS MIPE library collection: U266_ATCC cell viability assay (AID 1919864); further: nearly all actives have a fitted effect of over 35% in size
# In short: as §1
# [11] = Quantitative High-Throughput drug screen in 47 multiple myeloma cell lines against the NCATS MIPE library collection: XG6_PLB cell viability assay (AID 1919865); further: nearly all actives have a fitted effect of over 40% in size
# In short: as §1
# [12] = Quantitative High-Throughput drug screen in 47 multiple myeloma cell lines against the NCATS MIPE library collection: XG1_PLB cell viability assay (AID 1919866); further: nearly all actives have a fitted effect of over 35% in size
# In short: as §1
# [13] = Quantitative High-Throughput drug screen in 47 multiple myeloma cell lines against the NCATS MIPE library collection: UTMC2_PLB cell viability assay (AID 1919868); conditions: CellTiter-Glo ATP luminescence, 48 h; viability (% of DMSO control): at 45.8 µM (top of the series); further: nearly all actives have a fitted effect of over 55% in size
# In short: as §1
# Potency means the concentration at half of the fitted maximal effect.
Compound,Potency [1],Potency [2],Potency [3],Potency [4],Potency [5],Potency [6],Potency [7],Potency [8],viability [2],Potency [9],Potency [10],Potency [11],Potency [12],Potency [13]
CC1(C)CCC(CN2CCN(c3ccc(C(=O)NS(=O)(=O)c4ccc(NCC5CCOCC5)c([N+](=O)[O-])c4)c(Oc4cnc5[nH]ccc5c4)c3)CC2)=C(c2ccc(Cl)cc2)C1,5.26 µM (active),20.9 µM (active),7.43 µM (active),16.6 µM (active),0.148 µM (active),14.8 µM (active),20.9 µM (active),inactive,,,,,,
COc1cccc([C@@H](C)NCCCc2ccccc2Cl)c1,inactive,,,,,inactive,inactive,,122%,inactive,,,,
CN(C)CCC=C1c2ccccc2COc2ccc(CC(=O)O)cc21,inactive,,,inactive,inactive,,inactive,inactive,114%,inactive,,,,
CCCCCN(C)CCC(O)(P(=O)(O)O)P(=O)(O)O,inactive,,,inactive,inactive,inactive,inactive,inactive,,inactive,inactive,inactive,inactive,
COc1cc(Nc2ncc(F)c(Nc3ccc4c(n3)NC(=O)C(C)(C)O4)n2)cc(OC)c1OC,1.87 µM (active),,1.66 µM (active),1.05 µM (active),,4.18 µM (active),5.9 µM (active),,,inactive,inactive,1.66 µM (active),,0.59 µM (active)
CC(=O)N(C)C1(c2ccccc2)CCN(CCC[C@]2(c3ccc(Cl)c(Cl)c3)CCCN(C(=O)c3ccccc3)C2)CC1,18.7 µM (active),,13.2 µM (active),20.9 µM (active),13.2 µM (active),,,9.35 µM (active),,20.9 µM (active),23.5 µM (active),8.33 µM (active),14.8 µM (active),
O=c1c(-c2ccc(O)cc2)coc2cc(OC3O[C@H](CO)[C@H](O)[C@H](O)[C@H]3O)cc(O)c12 (stereo partly specified),7.43 µM (active),,2.64 µM (active),9.35 µM (active),2.64 µM (active),,inactive,,,,8.33 µM (active),1.32 µM (active),,5.9 µM (active)
Cc1c(NC(=O)c2ccc(C(C)(C)C)cc2)cccc1-c1cn(C)c(=O)c(Nc2ccc(C(=O)N3CCOCC3)cc2)n1,18.7 µM (active),,,14.8 µM (active),,14.8 µM (active),,,,18.7 µM (active),23.5 µM (active),20.9 µM (active),9.35 µM (active),
Cn1cc(C=C2C(=O)Nc3cccnc32)c2ccccc21,18.7 µM (active),,10.5 µM (active),,,,inactive,,130%,inactive,,,inactive,
C[C@]12CC[C@@H]3c4ccc(O)cc4C[C@@H](CCCCCCCCCS(=O)CCCC(F)(F)C(F)(F)F)[C@H]3[C@H]1CC[C@H]2O (stereo partly specified),inactive,,inactive,inactive,,,inactive,2.09 µM (active),,,inactive,6.62 µM (active),inactive,inactive
CNC(=O)c1ccccc1Sc1ccc2c(C=Cc3ccccn3)n[nH]c2c1,18.7 µM (active),13.2 µM (active),14.8 µM (active),20.9 µM (active),7.43 µM (active),18.7 µM (active),,1.18 µM (active),,23.5 µM (active),,,,
Cc1ccc(F)c(NC(=O)Nc2ccc(-c3cccc4[nH]nc(N)c34)cc2)c1,10.5 µM (active),,16.6 µM (active),,23.5 µM (active),,,5.26 µM (active),,8.33 µM (active),16.6 µM (active),16.6 µM (active),16.6 µM (active),8.33 µM (active)
Cc1nc(N)sc1-c1ccnc(Nc2ccc(N3CCOCC3)cc2)n1,4.18 µM (active),,3.32 µM (active),3.32 µM (active),6.62 µM (active),11.8 µM (active),11.8 µM (active),7.43 µM (active),,16.6 µM (active),23.5 µM (active),4.69 µM (active),,0.59 µM (active)
O=c1c(-c2ccc(O)cc2)coc2cc(O)ccc12,inactive,,,inactive,inactive,,inactive,inactive,,inactive,inactive,inactive,inactive,inactive
CO[C@H]1C(=O)[C@]2(C)[C@@H](OC)C[C@H]3OC[C@@]3(OC(C)=O)[C@H]2[C@H](OC(=O)c2ccccc2)[C@]2(O)C[C@H](OC(=O)[C@H](O)[C@@H](NC(=O)OC(C)(C)C)c3ccccc3)C(C)=C1C2(C)C,inactive,,0.001 µM (active),inactive,0.0012 µM (active),inactive,inactive,inactive,65.2%,inactive,,,,inactive
